Screens: PubChem BioAssay, National Center for Advancing Translational Sciences (NCATS)
VACV mCherry inh – vaccinia inhibition (mCherry reporter). Potency, µM (doses to about 36.5 µM), for inactives: at the top dose activity change, negative = inhibition, hits mostly inhibitors. Vaccinia virus mCherry reporter infection, fluorescence. hit rate 0.63% among 310,000; calls by dose curve; tested in A549 cells; further: potency means the concentration at half of the fitted maximal effect; nearly all actives have a fitted effect of over 35% in size
Vaccinia Venus – inhibitors of vaccinia virus (Venus reporter) | Vaccinia virus Venus reporter expression, fluorescence | Potency, µM (doses to about 36.5 µM), inactives show top-dose activity change, negative = inhibition, actives largely listed as inhibitors | hit rate 0.46% among 330,000; calls by dose curve; tested in A549 cells; further: potency means the concentration at half of the fitted maximal effect; nearly all actives have a fitted effect of over 30% in size
Lassa entry inh – Lassa virus entry inhibition; Lassa virus pseudotype entry inhibition, cell reporter; Potency, µM (doses to about 37.9 µM), without a hit: at the top dose activity change, negative = inhibition, most hits filed as inhibitors; hit rate 1.2% among 300,000; AID 540256; calls by dose curve; tested in HEK293 cells; further: potency means the concentration at half of the fitted maximal effect; nearly all actives have a fitted effect of over 50% in size
MARV entry inh – Marburg virus entry inhibition; Potency, µM (highest dose often 37.8 µM), for inactives: at the highest dose activity change, negative = inhibition, actives largely listed as inhibitors; Marburg virus pseudotyped entry inhibition, cell reporter; hit rate 1.8% among 300,000; calls by dose curve; tested in HEK293 cells; further: potency means the concentration at half of the fitted maximal effect
HCV inhibitor – inhibitors of hepatitis C virus infection; Potency, µM (series often up to 41.8 µM), without a hit: at the top dose activity change, negative = inhibition, actives largely listed as inhibitors; AID 651820; Huh7.5.1 HCVcc-Cre infection, luciferase reporter, 44 h; hit rate 3.4% among 340,000; active means well fitted inhibition curve with a large enough effect; inconclusive means small, poorly fitted or top-dose-only effect, or another doubt; inactive means no such curve, though single readings can be large or run the other way; further: potency means the concentration at half of the fitted maximal effect
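A cell-based infection assay in which seeded cells (1,000 per well) receive test compound after 4 h, are inoculated with HCVcc-Cre at approximately 0.5 moi, and are incubated 44 h before luminescence detection.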
HCMV antiviral – human cytomegalovirus inhibition; HFF cells, HCMV-luciferase reporter, 72 h; hits give low values; activity change, negative = inhibition, % at 57.5 µM; hit rate 4.5% among 410,000; AID 1259415; in the data active means activity change below about -60%; inconclusive means no clear call, values can overlap the other calls; inactive means above about -39%
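Screen run at 2 compound doses on HFFs infected with reporter HCMV, MOI 1 PFU/cell. Luciferase activity from cell lysates at 72 h post infection gave inhibition relative to buffer-only and Salinomycin wells.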
* = called active by the depositor; i = inactive; ? = inconclusive; nt = not tested or not shown; [ ] = another dose, or the depositor's remark. Sampled rows, rich in hits. Any-hit rate of the full collection: about 7.8%. On the % scale 0 is the no-effect control and ±100 the full control effect.

SMILES	VACV mCherry inh	Vaccinia Venus	Lassa entry inh	MARV entry inh	HCV inhibitor	HCMV antiviral
C[n+]1ccc(C(c2c[nH]c3ccccc23)c2cc[n+](C)c3ccccc23)c2ccccc21	231.4%	i	nt	nt	nt	nt
Nc1nc(N)c2c(OCc3ccc(C(F)(F)F)cc3)cccc2n1	10µM*	10µM*	nt	nt	nt	nt
O=C(CN1C(=O)COc2ccc(S(=O)(=O)N3CCOCC3)cc21)N1CCN(c2ccc(Cl)cc2)CC1	6.6%	0.3%	-5.0%[46.1 µM]	2.4%[46.1 µM]	nt	-8.6
COC(=O)c1cnc(N2CCN(c3ccc(OC)cc3)CC2)c2ccccc12	-10.4%[7.34 µM]	-9.5%[7.34 µM]	-18.8%[46.1 µM]	nt	nt	?
O=C1C=CC2(C=C1)O[C@H](Cc1ccccc1)[C@@H](Cc1ccccc1)O2	10µM*	22.4µM*	7.08µM*	2.82µM*	2.51µM*	-98.7*
CCN1CCN(c2cc(N3CCCC3)c(F)cc2[N+](=O)[O-])CC1	?	?	?	20.6µM*	?	?
COC(=O)C(c1ccccc1)(c1cn(Cc2ccccc2)c2ccccc12)C(Nc1ccccc1)c1ccccc1 (centres undefined)	nt	nt	nt	nt	nt	-20.5
O=c1[nH]c2ccccc2n1C1CCN(C(c2cccc3ccccc23)c2nnnn2Cc2ccccc2)CC1 (centres undefined)	-5.7%	-25.7%	nt	nt	nt	-74.6*
CCN(CC)Cc1c(NC(=O)c2ccc(OC)cc2)sc2c1CCCC2	-8.3%	-8.8%	?	nt	nt	-89.6*
Cn1cc(CN2CCCC(C(=O)Nc3ccc(-c4cccc(F)c4)cc3)C2)cn1 (centres undefined)	nt	nt	nt	nt	?	-71.7*
COc1ccccc1C(=O)NC1=NC(c2ccc(Br)cc2)CC(=O)N1 (centres undefined)	-5.3%	-10.0%	-29.7%[46.1 µM]	?	nt	-16.6
CCOc1ccc(S(=O)(=O)Nc2cnc3ccccc3c2)cc1	?	-4.7%	?	-28.3%[46.1 µM]	1.78µM*	-79.4*
O=C(c1ccccc1)N1CCN(C(=O)c2ccccc2)c2ccccc21	-11.6%	-14.6%	?	?	3.16µM*	-99.8*
CCOC(=O)N1CCN(c2cc(N3CCOCC3)c(F)cc2[N+](=O)[O-])CC1	-10.6%	-6.5%	7.94µM*	-6.7%	-13.2%	5.8
O=C(N/N=C(\Cc1ncc[nH]1)c1ccccc1)c1cccnc1	11.2µM*	?	?	?	?	?
CCC(C)(C)NC(=S)Nc1ccc(-c2nc3ccc(C)cc3s2)cc1	?	?	?	?	-21.4%	95.9
CCN(C(=O)Cn1nc(Cc2ccncc2)c2ccccc2c1=O)c1ccc(OC)cc1	-17.6%	-11.4%	11.6%[46.1 µM]	?	nt	-20.5
COC(=O)c1cncc(C=Cc2c(C)cc(O)cc2C)c1	nt	nt	3.15µM*	nt	nt	nt
COc1ccc(CNc2ncc(-c3ccc(F)cc3)n2C)c2ccccc12	?	-9.6%	-26.5%[46.1 µM]	?	0.9%	-84.2*
CC(=O)N1CCN(c2ccc(NC(=O)c3ccc([N+](=O)[O-])o3)cc2Cl)CC1	?	?	?	?	?	-98.4*
CCOC(=O)[C@]12Cc3cc(OC)c(OC)cc3[C@H]1N(Cc1ccccc1)C(=O)c1ccccc12	-7.3%	-23.4%	nt	nt	?	62.6
COc1nnc(-c2ccc(N3CCCCC3)c(NC(=O)c3ccccc3)c2)c2ccccc12	?	?	24.3%[46.1 µM]	?	nt	-24.6
CCOC(=O)C1=C(CSc2nc(C)cc(C)c2C#N)OC(N)=C(C#N)[C@H]1c1cccs1	nt	nt	nt	-28.8%[46.1 µM]	nt	nt
O=C1NCN(c2ccccc2)C12CCN(C(c1cccc3ccccc13)c1nnnn1Cc1ccccc1)CC2 (centres undefined)	-6.7%	-6.6%	nt	nt	nt	-29.0
COc1ccc(/C=C/C2=CCN(Cc3ccc(OC)cc3)CC2)cc1	-28.9%	-16.1%	-16.0%[46.1 µM]	4.47µM*	-21.7%	?
SMILES	VACV mCherry inh	Vaccinia Venus	Lassa entry inh	MARV entry inh	HCV inhibitor	HCMV antiviral
CCCN(CCC)C(=O)Cn1c(=O)n(-c2ccc(C)c(C)c2)c(=O)c2c3c(sc21)CCCCC3	-19.1%	-16.8%	?	19.6%[46.1 µM]	nt	4.6
NC(=O)COc1ccc2oc(=O)cc(-c3cc4ccccc4o3)c2c1	nt	nt	nt	nt	6.6%	-13.9
O=C(/C=C/Nc1ccc(F)cc1)c1cccs1	i	-9.3%	?	11.2µM*	4.2%	16.6
COc1ccc(-c2c3c(=O)n(C)c(=O)n(C)c3cn2-c2ccccc2O)cc1	?	-13.2%	nt	nt	?	?
CN(C)CCCNc1ccc(-c2cc(Nc3cccc(Cl)c3)ncn2)cn1	-13.5%	?	nt	nt	?	-37.5
Cc1ccc(CNC(=O)CN(Cc2cccs2)C(=O)C2(C)CC(=O)N=C3C=CC=CN32)cc1 (centres undefined)	-8.0%	-5.0%	7.8%	4.1%	-1.8%	-77.3*
O=S(=O)(NCc1ccc(Cl)cc1)c1ccc(Br)cc1C1CC[C@@H](O)C1 (some centres undefined)	nt	nt	nt	nt	nt	-5.9
COc1ccc(CC(=O)Nc2ccc(S(=O)(=O)N(C)C3CCN(C)CC3)cc2)cc1	nt	nt	nt	nt	0.0%	-5.3
Cc1ccc2nc(C)c3c(c2c1)OC(C(C)(Cl)Br)C3 (centres undefined)	17.2%	-4.4%	?	-22.8%[46.1 µM]	7.08µM*	-20.3
CCOC(=O)N1CCN(C(=O)N2CCOCC2)CC1	-10.2%	-7.6%	21.0%	7.7%	6.0%	1.9
OC(COCC1COc2ccccc2O1)CN1CCN(c2ccccn2)CC1 (centres undefined)	?	9.8%	-11.7%[46.1 µM]	-5.0%[46.1 µM]	?	-65.7*
CCN1CCCC1CNC(=O)c1csc2c1CCCC2 (centres undefined)	i	?	-14.0%	23.1µM*	?	52.6
CCCNCc1cc(OC)c(OCc2ccccc2)cc1Br	-2.5%	-22.2%	-17.7%[46.1 µM]	11.2µM*	?	-23.5
CC(C)C[C@H]1CNC(=S)N1CC1CCCN1C[C@H](Cc1ccccc1)N1C[C@H](Cc2ccc(O)cc2)N(CC2CCCCC2)C1=S (some centres undefined)	?	?	nt	nt	10µM*	7.7
CN(C)c1ccc(/C=C2\SC(=O)N(CCc3nnc(N)s3)C2=O)cc1	-6.9%	30.8%	?	1.12µM*	-18.2%	?
Cc1cccc(NC(=O)CCc2nc3sc4c(c3c(=O)[nH]2)CCCC4)c1	-25.4%	-17.5%	?	?	13.5%	9.4
O=C(Nc1cccc(Cl)c1)c1ccccc1	-14.2%	-14.3%	nt	nt	7.2%	80.6
CCOC(=O)Cn1c(=O)n(-c2ccccc2OC)c2nc(-c3ccccc3)nc(C(N)=O)c21	-4.7%	10.0%	-15.4%[46.1 µM]	nt	nt	22.0
CN(C)[C@@H]1CC[C@@]23CCCN2C(=O)CCC[C@H]3[C@H]1Cc1ccccc1	nt	nt	nt	nt	nt	1.7
O=C(c1ccc(-n2c(SCc3cccc(F)c3)nc3ccccc3c2=O)cc1)N1CCOCC1	-8.9%	2.6%	17.6%	-4.7%	4.0%	-62.9*
COc1cc(C(=O)Nc2nc3ccccc3[nH]2)ccc1OC(F)F	-6.7%	-23.7%	?	?	8.91µM*	-14.4
C[C@@H]1CCCN1[C@@H]1C[S+](=O)([O-])N[C@@H]1COCc1ccccc1	nt	nt	6.6%[46.1 µM]	nt	nt	nt
CC(C)OC(=O)CC(=O)CSc1nc2c(c(-c3cccs3)c1C#N)CCC2	i	-16.9%	nt	nt	10µM*	-18.8
COc1ccc(Nc2nnc(-c3ccc(C)cc3)c3ccccc23)cc1C(=O)N1CCCCC1	-30.0%	?	?	?	?	-73.3*
CN(C)CCNc1ccc(CO)c2oc3ccc(O)cc3c(=O)c12	?	10µM*	?	?	?	-99.1*
